Screening results as filed in PubChem BioAssay.
Most compounds without a hit are left out; they make up all but 9.9% or so of the library.
MCF10A rereplic = induces DNA re-replication in MCF 10a normal breast cells; actives 2.9% (n = 350,000); MCF 10A DNA re-replication, Hoechst nuclear intensity, 48 h; Potency, µM (doses to about 46.1 µM), inactives show top-dose activity, positive = re-replication, usual class: activators; further: potency means the concentration at half of the fitted maximal effect; % of control where 0% means no effect; nearly all actives have a fitted effect of over 50% in size
KB-V1 MDR tox = kills drug-selected multidrug resistant KB-V1 cells. KB-V1 MDR cells viability, CellTiter-Glo, 72 h. Potency, µM (doses to about 46.1 µM), actives largely listed as cytotoxic. actives 3.4% (n = 400,000). AID 1347076; further: potency means the concentration at half of the fitted maximal effect; on the % scale 0 is the no-effect control and ±100 the full control effect; nearly all actives have a fitted effect of over 60% in size
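Cells of the MDR subline KB-V1 are plated, dosed with compound at multiple concentrations, and incubated 72 h at 37 degrees C; CellTiter-Glo is then added and luminescence read after 10 min.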
IL-1B inflam inh = inflammasome signaling inhibition, IL-1 beta readout. THP-1 LPS/ATP IL-1B secretion, AlphaLISA, 16 h; hits give low values. activity change, % at 57.5 µM. actives 4.7% (n = 360,000). AID 743279; in the data active means activity change below about -50%; inconclusive means mostly about -30% to -49%; further: on the % scale 0 is the no-effect control and ±100 the full control effect
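THP-1 cells pretreated 1 hr with compounds (up to 57.5 uM final), then stimulated with LPS (250 ng/mL final) plus ATP (1.25 mM final); secreted IL-1B measured by AlphaLISA after 16 hr, decreased signal indicating inhibition.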
KB-3-1 cytotox = kills parental KB-3-1 adenocarcinoma cells | actives 1.4% (n = 400,000) | AID 1347075 | Potency, µM (highest dose often 46.1 µM), hits mostly cytotoxic | KB-3-1 viability, CellTiter-Glo ATP luminescence, 72 h; further: potency means the concentration at half of the fitted maximal effect; on the % scale 0 is the no-effect control and ±100 the full control effect; nearly all actives have a fitted effect of over 60% in size
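Viability of parental KB-3-1 cells, measured by CellTiter-Glo luminescence, followed a 72 h incubation at 37 °C with pinned compounds in phenol-red-free DMEM containing 10% FBS.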
SW480 rereplic = inducers of DNA re-replication in SW480 colon cancer cells. AID 624297. actives 1.8% (n = 340,000). Potency, µM (top dose mostly 46.1 µM), for the others: at the top dose re-replication activation, usual class: activators. SW480 DNA re-replication, Hoechst DNA content imaging, 48 h; further: potency means the concentration at half of the fitted maximal effect; % of control where 0% means no effect; nearly all actives have a fitted effect of over 55% in size
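DNA re-replication was detected as more nuclei of elevated Hoechst intensity after 48 hr exposure to compound (23 nL pinned per well of 250 cells).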
* = called active by the depositor; i = inactive; ? = inconclusive; · = no result shown; ! = not active in a repeat; [ ] = another dose, or the depositor's remark. Unless noted, the call rests on the fitted dose curve; in most records, active means well fitted curve in the direction sought with a large enough effect; inconclusive means small, poorly fitted or top-dose-only effect, or another doubt; inactive means no such curve, though single readings can be large; an effect the other way counts as inactive or inconclusive.

SMILES | MCF10A rereplic | KB-V1 MDR tox | IL-1B inflam inh | KB-3-1 cytotox | SW480 rereplic
CCC(C(=O)Nc1cccc(C(=O)O)c1C)c1ccccc1 (stereo unspecified) | -1% | i | 16 | i | -2%
O=c1[nH][nH]c2cc(=O)n(-c3cccc(C(F)(F)F)c3)nc12 | -2% | ? | 0 | i | 8%
CCN1CCN(Cc2ccc(NC(=O)c3ccc(C)c(NC(=O)c4ccc5n[nH]nc5c4)c3)cc2C(F)(F)F)CC1 | 14% | i | -7 | i | 6%
O=[N+]([O-])C(/C=C(/Cl)[N+](=O)[O-])=C(N1CCCCC1)N1CCCCC1 | 6% | i | · | i | 15µM*
CCc1c(C2CC2)ncn1Cc1cccc(-c2ccccc2)c1 | · | i | -60* | 15µM* | ·
COc1ccc(CNC(=S)NC(C)CCc2ccccc2)cc1 (stereo unspecified) | -1% | i | -21 | i | 22%
CCOc1ccc(-c2c[n+]3c(n2-c2ccccc2)CCCCC3)cc1 | 19% | ? | ? | 5.8µM* | -8%
Cc1nn(-c2ccc(F)cc2)c(-n2cccc2)c1C(=O)NCCCN1CCN(c2cccc(Cl)c2)CC1 | · | 10µM* | · | ? | ·
COc1cccc(N(CC(=O)N2CCCCCC2)S(C)(=O)=O)c1 | 0.82µM* | i | 0 | i | -11%
CCn1c(SCC(=O)Nc2cccc(S(=O)(=O)N(C)c3ccccc3)c2)nnc1C1CC1 | 12% | 21µM* | 4 | i | 3%
CC(=O)c1c(NCc2ccccc2)nc(=O)n(-c2ccccc2)c1C | 0% | ? | 0 | i | -10%
CCC(c1nnnn1Cc1ccco1)N(CCc1ccccc1)Cc1cc2cc(C)ccc2[nH]c1=O (stereo unspecified) | 25% | ? | -52* | ? | 0%
Cc1nn(C)c(C)c1S(=O)(=O)N(CC(=O)NC1CCCCCC1)c1ccc(C(C)C)cc1 | 12µM* | i | 8 | i | -2%
O=C(Nc1cccc(Cl)c1)c1ccc(NCCCN2CCOCC2)c([N+](=O)[O-])c1 | ? | ? | -51* | i | -1%[9.22 µM]
CCN(CC)S(=O)(=O)c1ccc(S(=O)(=O)N2CCC(N3CCCCC3)CC2)cc1 | 2% | i | 17 | i | 0%
COC(=O)c1csc2c(C(F)(F)F)cc(N3CCN(C(=O)Nc4ccccc4)CC3)nc12 | ? | i | -11 | i | -16%
O=C(CCC(=O)N1CCOc2ccccc21)NCc1cccnc1 | 1% | i | 5 | i | -10%
Cc1cc(C(=O)N2CCN(c3ncccn3)CC2)sc1-c1ccccc1 | 7% | 21µM* | 0 | i | 7%
Cc1ccc(NC(=O)c2cccc(OCc3c(C)noc3C)c2)c(C)c1 | 18% | ? | -14 | ? | 20%
CCCCOC(=O)Nc1ccc(S(=O)(=O)Nc2ccc([N+](=O)[O-])cc2)cc1 | 15% | 21µM* | 10 | i | ?
Cc1cccc(NC(=O)C2CCCN(S(=O)(=O)c3ccc4c(c3)oc(=O)n4C)C2)c1C (stereo unspecified) | · | i | · | i | ·
CS(=O)(=O)N(Cc1ccc(C(=O)NCCSc2ccccn2)cc1)c1ccccc1 | 10% | 5.8µM* | 38 | i | 2%
CC(=O)COc1ccc2oc(=O)cc(-c3cc4ccccc4o3)c2c1 | ? | i | 0 | i | ?
C/C(CC(=O)NC1CCCCCC1)=N\NC(=O)c1cnccn1 | -3% | i | 2 | i | 0.52µM*
CC(NC(=O)c1ccc2ccccc2n1)c1ccc(Br)cc1 (stereo unspecified) | 23µM* | i | -11 | ? | ?
SMILES | MCF10A rereplic | KB-V1 MDR tox | IL-1B inflam inh | KB-3-1 cytotox | SW480 rereplic
COc1ccc(-c2noc(N3CCC(C(=O)N4CCN(c5ccccn5)CC4)CC3)n2)cc1 | 20% | 5.8µM* | ? | i | -8%
COc1ccc(CNC(=O)COc2ccc(F)cc2)cc1 | -3% | ? | 25 | i | -7%
NNc1nc(-c2ccccc2)c2cc(Br)ccc2n1 | ? | i | -10 | i | 27%
Cc1ccccc1SC1CCN(Cc2nc(C3CC3)no2)CC1 | -3% | i | 17 | i | -2%
Cc1cccc2cc(C#N)c(SCCN3CCCCC3)nc12 | ? | ? | -59* | i | 8.2µM*
c1ccc(CN(CC2=NCCN2)c2ccccc2)cc1 | 9% | i | -15 | i | 0.23µM*!
CCCCC(=O)NNC(=O)N1c2ccccc2Sc2ccccc21 | 4% | i | 6 | i | 11%
COc1ccc(CC(O)COS(N)(=O)=O)cc1 (stereo unspecified) | 4% | i | 8 | i | -29%
COc1ccc(NC(=S)N2CCC(Cc3ccccc3)CC2)cc1 | 7% | i | -58* | i | -2%
COc1ccc(NC(=O)c2ccco2)cc1S(=O)(=O)N1CCOCC1 | -8% | i | 3 | i | -5%
CCOC(=O)C1CCN(C(=O)CN(C)S(=O)(=O)c2cc(C)ccc2OC)CC1 | 1% | 23µM* | -7 | i | 2%
CCCCc1ccc(-n2nc3cc(C)c(NC(=O)c4ccc(C#N)cc4F)cc3n2)cc1 | · | ? | · | i | ·
COc1ccccc1C(=O)Nc1ccc2c(c1)nc(CCNC(=O)c1ccco1)n2C | ? | ? | -20 | 1.6µM* | 5.2µM*
Cc1ccc(OCC(=O)Nc2ccc3c(c2)nc(CCN2CCCCC2)n3C)cc1 | -2% | i | -61* | i | 3%
Cc1ccc(C(C)C)c(OCCNC(=O)c2cncc(Br)c2)c1 | ? | ? | -8 | i | 2%
CCc1ccc(CNC(=O)Cc2ccc(NC(=O)C3=C(C)OCCS3)cc2)cc1 | ? | 1.2µM* | 44 | 1.2µM* | ?
O=C(N/N=C\c1ccccc1)c1ccccc1-n1cccc1 | -5% | i | 0 | i | -5%
COc1ccc(S(=O)(=O)N2CCCOC2CNC(=O)C(=O)NCCc2ccco2)cc1OC (stereo unspecified) | 2% | i | -5 | i | -5%
COc1cccc(NC(=O)Nc2nc(SC)ns2)c1 | 4% | ? | -98* | i | ?
CCOC(=O)C1(CCOc2ccccc2)CCN(Cc2ccc(O)c(OCC)c2)CC1 | ? | ? | -89* | i | ?
O=C1CSC(=Nc2cccc(Cl)c2Cl)N1Cc1cccnc1 | 0% | 16µM* | -52* | i | -83%
C=CCNC(=S)NNc1nc2c(c(=O)[nH]1)C1(CCCCC1)Cc1ccccc1-2 | 23µM* | ? | -3 | i | ?
CCCN1CCc2c(sc(NC(=O)c3ccc(S(=O)(=O)N(C)c4ccccc4)cc3)c2C(N)=O)C1 | 6.5µM* | i | -16 | i | ?
O=C(O)C1CC=CCC1C(=O)N1CCN(c2nc(-c3ccccc3Cl)c3cc(Br)ccc3n2)CC1 (stereo unspecified) | 23µM* | i | 9 | i | 18µM*
